Laboratory results published in the supplement of paper PMC6555819.

Assays:
Assay in all cases: PBM binding z-score (relative to random genomic background probes); higher = stronger binding; sequences stand for … in GC…GCGATTGACAGCGTAGAATGAAGG
[1] = tested on: FXR:RXRa (NR concentration 270 nM, RXRa partner concentration 90 nM)
Method in brief: (§1)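 The probes on custom Agilent 4×180K protein-binding microarrays were double-stranded, with 34-nt variable regions bearing direct-repeat seeds, single-nucleotide variants, half-site ablations and random human genomic background sequences. Incubation lasted 1 h with ligand-free nuclear receptor dimers in PBS pH 7.4, 2% milk, 0.02% Triton X-100, 1 mM DTT, 0.2 mg/mL BSA and 0.4 mg/ml salmon testes DNA. Antibodies against each partner (one per run) detected bound dimers, and fluorescence scans were regression-normalized. Binding z-scores take the random background probes as reference.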

[2] = tested on: LXRa:RXRa (NR concentration 270 nM, RXRa partner concentration 90 nM)
Method in brief: as §1

[3] = tested on: LXRa homodimer (NR concentration 270 nM)
Method in brief: as §1

[4] = tested on: LXRb:RXRa (NR concentration 270 nM, RXRa partner concentration 90 nM)
Method in brief: as §1

[5] = tested on: LXRb homodimer (NR concentration 270 nM)
Method in brief: as §1

[6] = tested on: PPARa:RXRa (NR concentration 270 nM, RXRa partner concentration 90 nM)
Method in brief: as §1

[7] = tested on: PPARg:RXRa (NR concentration 180 nM, RXRa partner concentration 90 nM)
Method in brief: as §1

[8] = tested on: PPARg:RXRa 270nM:90nM, anti-RXR (NR concentration 270 nM, RXRa partner concentration 90 nM)
Method in brief: as §1

[9] = tested on: PPARg:RXRa 30nM:10nM, anti-RXR (NR concentration 30 nM, RXRa partner concentration 10 nM)
Method in brief: as §1

[10] = tested on: PPARg:RXRa 90nM:30nM, anti-RXR (NR concentration 90 nM, RXRa partner concentration 30 nM)
Method in brief: as §1

[11] = tested on: PPARg:RXRa DBDmut IVT, anti-RXR (DBD mutation: RXRa K156A/R161A, NR concentration 270 nM, RXRa partner concentration 90 nM)
Method in brief: as §1

[12] = tested on: PPARg:RXRa IVT, anti-PPARg (NR concentration 270 nM, RXRa partner concentration 90 nM)
Method in brief: as §1

[13] = tested on: PPARg DBDmut:RXRa IVT, anti-PPARg (DBD mutation: PPARg1 K132A/R137A, NR concentration 270 nM, RXRa partner concentration 90 nM)
Method in brief: as §1

[14] = tested on: PPARg DBDmut IVT, anti-PPARg (DBD mutation: PPARg1 K132A/R137A, NR concentration 270 nM)
Method in brief: as §1

[15] = tested on: PPARg homodimer (NR concentration 180 nM)
Method in brief: as §1

[16] = tested on: PXR:RXRa (NR concentration 270 nM, RXRa partner concentration 90 nM)
Method in brief: as §1

[17] = tested on: PXR homodimer (NR concentration 270 nM)
Method in brief: as §1

[18] = tested on: RARa:RXR (NR concentration 270 nM, RXRa partner concentration 90 nM)
Method in brief: as §1

[19] = tested on: RARa homodimer (NR concentration 270 nM)
Method in brief: as §1

[20] = tested on: RARb:RXRa (NR concentration 270 nM, RXRa partner concentration 90 nM)
Method in brief: as §1

Sequence | PBM binding z-score [1] | PBM binding z-score [2] | PBM binding z-score [3] | PBM binding z-score [4] | PBM binding z-score [5] | PBM binding z-score [6] | PBM binding z-score [7] | PBM binding z-score [8] | PBM binding z-score [9] | PBM binding z-score [10] | PBM binding z-score [11] | PBM binding z-score [12] | PBM binding z-score [13] | PBM binding z-score [14] | PBM binding z-score [15] | PBM binding z-score [16] | PBM binding z-score [17] | PBM binding z-score [18] | PBM binding z-score [19] | PBM binding z-score [20]
TCTTGTAGAGCAAGCAGGTTAAGAAAGCCTGAGT | -0.159 | -0.27 | -0.458 | -0.282 | -1.49 | 0.415 | -0.461 | 0.511 | 1.29 | 1.1 | 1.77 | 0.824 | -0.533 | -0.908 | -0.862 | -0.144 | -0.157 | -0.225 | -0.639 | -0.127
AGTCAAAGTTCCGGACGAGGTAACGTAAAGCACG | -0.0931 | -0.354 | -0.166 | -0.301 | -0.695 | -0.0739 | 0.679 | 0.221 | -0.0701 | 0.189 | -0.341 | 0.284 | 0.0206 | -0.236 | -0.335 | -0.34 | -0.452 | 0.0687 | -0.122 | 0.265
TCGAGGAGGTTAGTCGGGGCATTCAGCCAACATA | 0.421 | 0.675 | -0.136 | 1.21 | -0.337 | 1.43 | -0.118 | 0.893 | 1.23 | 0.779 | 1.28 | 0.923 | -0.713 | -1.04 | 0.777 | 1.05 | 0.348 | 0.897 | -0.313 | 1.01
GGAACGAGGGCAAATTTGATAGCATCTGTCGACG | 0.712 | 0.506 | -0.407 | 0.682 | 0.0825 | 1.51 | 1.19 | 1.13 | -0.00323 | 0.82 | 3.93 | 2.76 | 0.00863 | -0.28 | 0.201 | 0.608 | 0.0405 | 0.115 | 0.0323 | 2.19
CCTTTCGGGTCACTCCAGGTTATAGCATCGGAGT | 4.95 | 7.32 | 2.02 | 5.17 | 0.836 | 4.58 | 3.15 | 3.78 | 1.09 | 2.75 | 2.65 | 3.53 | 0.307 | -0.494 | 2 | 4.94 | 0.803 | 3.73 | 0.474 | 4.01
CAAACTAGGTCAAGGTCGAAGTCGGTTTGTGCCA | 4.68 | 3.03 | 0.706 | 2.37 | -0.00931 | 5.05 | 8.77 | 7.1 | 5.52 | 7.19 | 8.51 | 8.63 | 2.92 | 2.06 | 3.02 | 2.71 | 0.704 | 3.14 | 0.902 | 4.47
